High-throughput results deposited in PubChem BioAssay by National Center for Advancing Translational Sciences (NCATS).
In the library only some 2.8% were active in any assay of this set; here they are far more common.
S16 F2sN tox – Cell viability qHTS assay in S16 Pmp22-F2sN cells; AID 1508642, 2021; Potency, µM (series often up to 57.5 µM), most hits filed as cytotoxic; S16 Pmp22-F2sN Schwann cells viability, CellTiter-Glo, 24 h; actives 0.48% (n = 43,000); further: nearly all actives have a fitted effect of over 65% in size
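Seed 500-1,000 S16 Pmp22-F2sN cells per well in phenol-red-free DMEM with 10% heat-inactivated FBS; pin-add 23 nL compound; incubate 24 h at 37C; add CellTiter-Glo, wait 15 min protected from light; read luminescence.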
PMP22 txn – Cell-based coincidence reporter assay to measure PMP22 gene transcription in S16 Pmp22-F2sN cells - Primary screen; S16 Pmp22-F2sN Schwann cells (luciferase reporters placed in the Pmp22 gene), FLuc/NLuc coincidence luminescence, 24 h; Potency, µM (doses to about 57.5 µM), hits mostly inhibitors; actives 2% (n = 43,000); AID 1508649, 2021; active means clear falling dose curves in both reporters; inconclusive means both reporters move, but less clearly or upward; inactive means either reporter flat; the % is the NLuc reporter signal
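S16 Schwann cells carrying FLuc/NLuc coincidence reporter in the Pmp22 3' UTR treated with compound 24 h at 37C; FLuc then NLuc luminescence read sequentially by dual-luciferase reagents.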
GALC G270D up – A Novel Cell-Based Assay to Identify Small Molecules for B -Galactocerebrosidase. 145M-Twi-hGALC-G270D cells, HMU-beta-Gal fluorescence, 48 h. Potency, µM (titrated, usually from 57.5 µM), most hits filed as activators. actives 0.1% (n = 45,000). AID 1159614, 2016; further: nearly all actives have a fitted effect of over 65% in size
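qHTS, 1536-well; 145M-Twi-hGALC-G270D cells (WT line also made) in DMEM/F12 + 10% FBS; compound incubation on live cells; HMU-β-gal 0.1 mM final, pH 5.2, NaTC; carbonate stop; fluorescence increase = enhanced residual activity.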
pS6 MEF inh – Acumen qHTS Assay for Inhibitors of the mTORC1 Signaling Pathway in MEF (Tsc2-/-, p53-/-) Cells: Sytravon. Potency, µM (series often up to 38.3 µM), usual class: inhibitors. actives 0.78% (n = 44,000). Tsc2-/- p53-/- MEF, phospho-rpS6 immunofluorescence/PI, 24 h; further: nearly all actives have a fitted effect of over 50% in size
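Compounds act on Tsc2-/-, p53-/- fibroblasts carrying an empty vector for 24 h before fixation and dual staining for phospho-S6 and DNA (propidium iodide). Values are percentages of cells above a rapamycin-defined pS6/PI threshold.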
NLuc saturating – Biochemical NLuc saturation counterscreen for small molecule modulators of PMP22 gene expression - Nano-Glo assay; Potency, µM (top dose mostly 57.5 µM), actives largely listed as inhibitors; Secreted NLuc enzyme (filtered S16 cell medium), Nano-Glo luminescence; actives 4% (n = 690); AID 1508638, 2021; shares compounds with PMP22 txn
NLuc Km counter – Biochemical coelenterazine-based NLuc counterscreen for small molecule modulators of PMP22 gene expression - Km assay. shares compounds with PMP22 txn. secreted NLuc enzyme, coelenterazine luminescence, Km conditions. Potency, µM (series often up to 57.5 µM), hits mostly inhibitors. actives 5% (n = 690). AID 1508639, 2021
FLuc counter – Biochemical FLuc counterscreen for small molecule modulators of PMP22 gene expression; purified P. pyralis FLuc, luminescence, 10 min; 690 tested, under 10 active; AID 1508640, 2021; shares compounds with PMP22 txn; Potency, µM (titrated, usually from 57.5 µM), most hits filed as inhibitors
Target sequence (P08659 whole entry, looked up): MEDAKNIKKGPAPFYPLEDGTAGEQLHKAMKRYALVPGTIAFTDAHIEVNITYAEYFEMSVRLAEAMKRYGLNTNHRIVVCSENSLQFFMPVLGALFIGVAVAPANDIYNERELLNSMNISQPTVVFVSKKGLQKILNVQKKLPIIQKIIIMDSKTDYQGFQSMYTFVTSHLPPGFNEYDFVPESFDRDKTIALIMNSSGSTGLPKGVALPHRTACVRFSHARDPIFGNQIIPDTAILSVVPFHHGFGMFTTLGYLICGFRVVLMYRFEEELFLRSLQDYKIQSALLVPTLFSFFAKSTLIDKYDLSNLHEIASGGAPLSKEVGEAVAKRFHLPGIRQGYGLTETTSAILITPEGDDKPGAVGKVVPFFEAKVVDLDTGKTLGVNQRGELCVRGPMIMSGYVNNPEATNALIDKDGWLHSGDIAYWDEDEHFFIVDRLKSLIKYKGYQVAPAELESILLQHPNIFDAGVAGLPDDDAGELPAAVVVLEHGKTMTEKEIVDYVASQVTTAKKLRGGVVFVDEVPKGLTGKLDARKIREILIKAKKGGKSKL
S16 F2sN tox cnf – Cell viability qHTS assay in S16 Pmp22-F2sN cells - Confirmatory screen | actives 7% (n = 690) | shares compounds with PMP22 txn | S16 Schwann cells viability, CellTiter-Glo ATP luminescence, 24 h | Potency, µM (titrated, usually from 57.5 µM), hits mostly cytotoxic
PMP22 txn cnf – Cell-based coincidence reporter assay to measure PMP22 gene transcription in S16 Pmp22-F2sN cells - Confirmatory screen | shares compounds with PMP22 txn | actives 22% (n = 690) | S16 Schwann cells Pmp22-F2sN, dual luciferase, 24 h | Potency, µM (highest dose often 57.5 µM), hits mostly inhibitors; active means clear falling dose curves in both reporters; inconclusive means both reporters move, but less clearly or upward; inactive means either reporter flat; the % is the FLuc reporter signal
PMP22 HiBiT cnf – Cell-based HiBiT reporter assay to measure PMP22 protein expression in S16 Pmp22-HiBiT cells - Confirmatory screen; shares compounds with PMP22 txn; S16 Schwann cells Pmp22-HiBiT, luminescence, 48 h; Potency, µM (top dose mostly 27.9 µM), actives largely listed as inhibitors; 95 tested, under 10 active; AID 1508647, 2021
Target sequence (P25094 whole entry, looked up): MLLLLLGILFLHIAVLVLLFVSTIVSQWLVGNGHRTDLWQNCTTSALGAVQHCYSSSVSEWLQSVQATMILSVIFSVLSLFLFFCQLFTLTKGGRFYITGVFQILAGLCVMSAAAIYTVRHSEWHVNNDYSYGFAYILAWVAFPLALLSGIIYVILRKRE
Numbers stand for hits. Unless noted, the call rests on the fitted dose curve; in most records, active means well fitted curve in the direction sought with a large enough effect; inconclusive means small, poorly fitted or top-dose-only effect, or another doubt; inactive means no such curve, though single readings can be large; an effect the other way counts as inactive or inconclusive.

`CC1CCCN(S(=O)(=O)c2ccc(N3CCCCS3(=O)=O)cc2)C1` (stereo not given) gave S16 F2sN tox inactive, PMP22 txn inconclusive, GALC G270D up inactive, pS6 MEF inh inactive, NLuc saturating inactive, NLuc Km counter inactive, FLuc counter inactive, S16 F2sN tox cnf inactive and PMP22 txn cnf inactive.
`COc1cccc(NC(=O)Cn2nc(C)c3c(C)n(-c4ccccc4)nc3c2=O)c1` gave S16 F2sN tox inactive, PMP22 txn inactive, GALC G270D up inactive and pS6 MEF inh inactive.
For CC(=O)N1CCc2c(sc3c2c(=O)n(-c2ccccc2C)c(=O)n3CC(=O)c2ccccc2)C1 the results were S16 F2sN tox inactive, PMP22 txn inactive, GALC G270D up inactive and pS6 MEF inh inactive.
COc1ccc(Nc2nc(-c3cccc(Cl)c3)c3c(n2)-c2ccccc2OC3)cc1 was read as S16 F2sN tox inactive, PMP22 txn inconclusive, GALC G270D up inactive and pS6 MEF inh inactive.
For CCc1ccccc1NC(=O)Cn1nnc(C(=O)NCc2cccs2)c1N the results were S16 F2sN tox inactive, PMP22 txn inconclusive, GALC G270D up inactive, pS6 MEF inh inactive, NLuc saturating inactive, NLuc Km counter inactive, FLuc counter inactive, S16 F2sN tox cnf inactive and PMP22 txn cnf inconclusive.
Screening COc1ccccc1CNC(=O)CCCCn1c(=O)c2ccccc2n(Cc2ccccc2C)c1=O returned S16 F2sN tox inactive, PMP22 txn 14µM, GALC G270D up inactive, pS6 MEF inh inactive, NLuc saturating inactive, NLuc Km counter inconclusive, FLuc counter inactive, S16 F2sN tox cnf inactive and PMP22 txn cnf inconclusive.
Screening CCc1ccc(-c2cc(C)no2)cc1S(=O)(=O)NCc1ccc(OC)cc1 returned S16 F2sN tox inactive, PMP22 txn 6µM, GALC G270D up inactive, pS6 MEF inh inconclusive, NLuc saturating inconclusive, NLuc Km counter inconclusive, FLuc counter inactive, S16 F2sN tox cnf inactive and PMP22 txn cnf inconclusive.
Screening COc1cc(OC)c(NS(=O)(=O)c2ccc3c(c2)NC(=O)CCS3)cc1Cl returned S16 F2sN tox inconclusive, PMP22 txn 14µM, GALC G270D up inactive, pS6 MEF inh inactive, NLuc saturating inconclusive, NLuc Km counter inconclusive, FLuc counter inactive, S16 F2sN tox cnf inactive and PMP22 txn cnf inconclusive.
Screening O=C(CCS(=O)(=O)c1ccc(Br)s1)Nc1cc(C(F)(F)F)cc(C(F)(F)F)c1 returned S16 F2sN tox inconclusive, PMP22 txn 20µM, GALC G270D up inactive, pS6 MEF inh inactive, NLuc saturating inactive, NLuc Km counter inactive, FLuc counter inactive, S16 F2sN tox cnf inconclusive and PMP22 txn cnf inconclusive.
Cc1ccc2nc3c(cc(C(=O)NC4CCCC4)c(=N)n3C(C)C)c(=O)n2c1 was read as S16 F2sN tox inactive, PMP22 txn inconclusive, GALC G270D up inactive and pS6 MEF inh inactive.
`Cc1ccc(OCC(O)Cn2c(=N)n(CCN3CCCCC3)c3ccccc32)cc1` (stereo not given) gave S16 F2sN tox inconclusive, PMP22 txn inconclusive and GALC G270D up inactive.
`Cc1ccc(CNC(=O)c2nc(SCc3ccccc3C)ncc2Cl)cc1` gave S16 F2sN tox inactive, PMP22 txn inactive, GALC G270D up inactive and pS6 MEF inh inactive.
`Cc1cccc(C(=O)Nc2nc(-c3ccc(Br)cc3)ns2)c1` gave S16 F2sN tox inactive, PMP22 txn inactive, GALC G270D up inactive and pS6 MEF inh inactive.
Screening COc1ccccc1CNC(=O)C1CCCN(c2nnc(-n3c(C)ccc3C)s2)C1 (stereo not given) returned S16 F2sN tox inactive, PMP22 txn inconclusive, GALC G270D up inactive, pS6 MEF inh inactive, NLuc saturating inactive, NLuc Km counter inactive, FLuc counter inactive, S16 F2sN tox cnf inactive and PMP22 txn cnf inactive.
`CCCn1ccc2c(OCC(=O)Nc3ccccc3C(=O)OCC)cccc2c1=O` gave S16 F2sN tox inactive, PMP22 txn 14µM, GALC G270D up inactive, pS6 MEF inh inactive, NLuc saturating inactive, NLuc Km counter inactive, FLuc counter inactive, S16 F2sN tox cnf inactive and PMP22 txn cnf inconclusive.
For COc1ccc(NC(=O)Cn2c(=O)n(Cc3ccccc3Cl)c(=O)c3cc(OC)c(OC)cc32)cc1OC the results were S16 F2sN tox inactive, PMP22 txn 13µM, GALC G270D up inactive, pS6 MEF inh inactive, NLuc saturating inactive, NLuc Km counter inactive, FLuc counter inactive, S16 F2sN tox cnf inactive and PMP22 txn cnf inactive.
Cc1nn(-c2ccc(N3CCCC3)nn2)c(C)c1CCC(=O)Nc1ccc(F)c(Cl)c1 was read as pS6 MEF inh inactive.
Screening COc1ccc(OC)c(Nc2c3c(nc4ccccc24)CCC3)c1 returned S16 F2sN tox inconclusive, PMP22 txn 8.4µM, GALC G270D up inactive, pS6 MEF inh 5.2µM, NLuc saturating inactive, NLuc Km counter inactive, FLuc counter inactive, S16 F2sN tox cnf inactive and PMP22 txn cnf 1.5µM.
